Sfp PPTase inh: qHTS Assay for Inhibitors of Bacillus subtilis Sfp phosphopantetheinyl transferase (PPTase); 4'-phosphopantetheinyl transferase ffp (Bacillus subtilis), Q9F4F7; Biochemical Sfp PPTase activity, qHTS; Potency, µM, inactives show largest response in the series, negative = inhibition, hits mostly inhibitors; 3.5% of 310,000 active; AID 1490, 2009;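 further: the enzyme is Sfp with the accession as filed and its product quenches rhodamine fluorescence; 0% = enzyme reaction without inhibitor and -100% = no enzyme wells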
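Fluorescence-quenching assay with 15 nM Sfp, 5 uM rhodamine-CoA and 12.5 uM BHQ-2-labelled ybbR peptide in pH 7.6 Hepes/MgCl2 buffer. Enzyme was pre-incubated with compound for 15 min at room temperature. Rate was taken from the 30-min fluorescence change (525/598 nm).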
G9a block: qHTS Assay for Inhibitors of Histone Lysine Methyltransferase G9a. 8.8% of 350,000 active. G9a H3K9 monomethylation, AlphaScreen, 2 h. AID 504332, 2011. Potency, µM (titrated, usually from 102 µM), without a hit: top-dose activity, negative = inhibition, most hits filed as inhibitors. Histone-lysine N-methyltransferase EHMT2 (Homo sapiens), Q96KQ7; further: on the % scale 0 is the no-effect control and ±100 the full control effect; nearly all actives have a fitted effect of over 75% in size
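Chemiluminescent proximity detection of H3K9 monomethylation, read after 10 min bead incubation in the dark. Reaction: 20 nM G9a, 500 nM biotin-H3K9 peptide, 20 uM SAM cofactor, 2 h, room temperature, following 15 min enzyme-compound preincubation.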
JMJD2A Tudor inh: qHTS Assay for Inhibitors of JMJD2A-Tudor Domain; Potency, µM (highest dose often 114 µM), inactives show at the top dose activity change, negative = inhibition, usual class: inhibitors; 4.4% of 390,000 active; AlphaScreen JMJD2A-Tudor / H3K4me3 peptide binding; further: on the % scale 0 is the no-effect control and ±100 the full control effect; nearly all actives have a fitted effect of over 50% in size
BAZ2B block: qHTS Assay for Inhibitors of BAZ2B; Potency, µM (highest dose often 114 µM), for the others: at the top dose activity change, negative = inhibition, most hits filed as inhibitors; AID 504333, 2011; 4.4% of 360,000 active; Bromodomain adjacent to zinc finger domain protein 2B (Homo sapiens), Q9UIF8; AlphaScreen BAZ2B-H3K14Ac peptide displacement; further: on the % scale 0 is the no-effect control and ±100 the full control effect; nearly all actives have a fitted effect of over 60% in size
Target sequence (Q9UIF8 whole entry, looked up, the tested form may be a part): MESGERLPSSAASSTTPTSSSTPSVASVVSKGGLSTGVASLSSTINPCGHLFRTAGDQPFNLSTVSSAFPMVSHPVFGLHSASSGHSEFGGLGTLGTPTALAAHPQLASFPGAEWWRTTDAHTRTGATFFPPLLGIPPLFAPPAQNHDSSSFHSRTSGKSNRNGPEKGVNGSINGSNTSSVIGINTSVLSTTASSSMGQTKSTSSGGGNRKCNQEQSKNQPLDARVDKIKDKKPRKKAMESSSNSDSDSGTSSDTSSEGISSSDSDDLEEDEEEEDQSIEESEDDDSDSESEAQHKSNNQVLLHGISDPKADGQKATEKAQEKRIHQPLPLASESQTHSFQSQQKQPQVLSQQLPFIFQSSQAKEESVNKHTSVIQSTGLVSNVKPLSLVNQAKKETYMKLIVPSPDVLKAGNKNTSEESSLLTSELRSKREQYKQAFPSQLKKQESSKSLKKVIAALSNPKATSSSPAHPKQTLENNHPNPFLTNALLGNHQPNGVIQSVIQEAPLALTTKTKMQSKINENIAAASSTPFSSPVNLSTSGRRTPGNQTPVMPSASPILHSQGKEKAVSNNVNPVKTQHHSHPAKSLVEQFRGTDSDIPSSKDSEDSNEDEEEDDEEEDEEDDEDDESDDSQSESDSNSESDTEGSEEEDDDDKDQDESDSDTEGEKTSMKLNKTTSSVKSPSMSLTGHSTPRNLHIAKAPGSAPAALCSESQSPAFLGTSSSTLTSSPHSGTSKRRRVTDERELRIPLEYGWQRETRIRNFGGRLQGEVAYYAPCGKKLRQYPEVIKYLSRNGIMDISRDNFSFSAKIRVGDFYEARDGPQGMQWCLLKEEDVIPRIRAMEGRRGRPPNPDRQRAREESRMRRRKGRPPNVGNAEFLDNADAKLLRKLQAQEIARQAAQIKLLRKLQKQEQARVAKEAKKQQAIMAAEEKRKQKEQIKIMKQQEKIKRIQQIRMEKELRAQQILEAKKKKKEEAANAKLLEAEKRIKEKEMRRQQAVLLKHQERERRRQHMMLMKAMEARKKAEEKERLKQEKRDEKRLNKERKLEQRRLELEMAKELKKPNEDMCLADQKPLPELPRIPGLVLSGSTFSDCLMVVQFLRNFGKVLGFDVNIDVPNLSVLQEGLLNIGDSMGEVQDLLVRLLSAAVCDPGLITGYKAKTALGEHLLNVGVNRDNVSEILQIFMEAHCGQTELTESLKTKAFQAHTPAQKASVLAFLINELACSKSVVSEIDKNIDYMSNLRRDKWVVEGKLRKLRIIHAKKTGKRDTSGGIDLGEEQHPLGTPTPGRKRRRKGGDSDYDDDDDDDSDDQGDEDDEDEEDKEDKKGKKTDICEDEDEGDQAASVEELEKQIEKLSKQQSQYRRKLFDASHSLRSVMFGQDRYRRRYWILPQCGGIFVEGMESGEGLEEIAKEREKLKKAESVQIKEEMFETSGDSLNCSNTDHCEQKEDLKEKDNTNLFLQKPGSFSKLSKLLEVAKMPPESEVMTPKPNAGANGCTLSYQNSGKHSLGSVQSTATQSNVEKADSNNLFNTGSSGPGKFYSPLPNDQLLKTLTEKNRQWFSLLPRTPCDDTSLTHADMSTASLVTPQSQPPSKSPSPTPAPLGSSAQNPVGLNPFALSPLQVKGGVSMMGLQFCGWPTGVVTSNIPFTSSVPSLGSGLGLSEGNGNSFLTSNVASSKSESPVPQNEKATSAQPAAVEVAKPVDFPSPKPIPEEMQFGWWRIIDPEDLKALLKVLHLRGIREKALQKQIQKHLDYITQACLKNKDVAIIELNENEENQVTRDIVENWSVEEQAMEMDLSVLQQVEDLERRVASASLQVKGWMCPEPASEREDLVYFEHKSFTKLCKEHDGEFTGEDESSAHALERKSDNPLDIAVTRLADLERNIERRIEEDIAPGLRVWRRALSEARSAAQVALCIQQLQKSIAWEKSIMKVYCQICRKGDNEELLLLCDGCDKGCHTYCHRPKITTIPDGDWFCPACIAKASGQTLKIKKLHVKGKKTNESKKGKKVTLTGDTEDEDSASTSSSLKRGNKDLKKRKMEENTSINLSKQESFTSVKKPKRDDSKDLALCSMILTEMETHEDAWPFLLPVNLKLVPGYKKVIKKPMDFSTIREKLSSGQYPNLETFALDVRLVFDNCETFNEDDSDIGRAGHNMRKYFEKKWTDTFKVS
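Inhibition is scored as reduced AlphaScreen emission. The BAZ2B/b-H3(5-23)K14Ac complex (50 nM each) in PBS pH 7.4, 0.01% Tween-20 meets compound (up to 110 uM) for 30 min at RT before bead addition.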
HP1b chromo inh: HTS for Inhibitors of HP1-beta Chromodomain Interactions with Methylated Histone Tails. Chromobox protein homolog 1 (Homo sapiens), P83916. AlphaScreen HP1-beta / biotin-H3K9me3 peptide binding. Potency, µM (highest dose often 114 µM), without a hit: at the highest dose activity change, negative = inhibition, usual class: inhibitors. 0.56% of 390,000 active. AID 540317, 2011; further: nearly all actives have a fitted effect of over 70% in size
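AlphaScreen: HP1-beta (50 nM) preformed 30 min with biotin-H3(1-18)K9me3 peptide (50 nM) in PBS pH 7.4, 0.01% Tween-20. Compound added for 30 min at RT, then streptavidin donor/nickel chelate acceptor beads (10 ug/mL) for 30 min.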
Starred values were filed as active, the others as inactive; ? = inconclusive; . = no result shown; [ ] = remark or other dose. Only some compounds are listed: those with a hit (about 12% of all), similar ones and a draw of the others. The call rests on the fitted dose curve; in most records, active means well fitted curve in the direction sought with a large enough effect; inconclusive means small, poorly fitted or top-dose-only effect, or another doubt; inactive means no such curve, though single readings can be large; an effect the other way counts as inactive or inconclusive. Potency means the concentration at half of the fitted maximal effect.

SMILES	Sfp PPTase inh	G9a block	JMJD2A Tudor inh	BAZ2B block	HP1b chromo inh
CC1CCC(C(C)C)C(OC(=O)C2=C3c4ccccc4S(=O)(=O)N3CC2)C1 (configuration not stated)	-1%	25µM*	28%	-3%	54%
Cc1ccccc1NC(=O)CN1C(=O)S/C(=C\c2cccn2-c2cccc(C(=O)O)c2)C1=O	-20%	?	79µM*	56µM*	?
O=C(O)C1=NN(c2ccccc2)C(=O)C1	-22%	50µM*	56µM*	?	?
CCOC(=O)C1=C(C)N(c2ccccc2)C(=O)/C1=C\c1ccco1	56µM*	40µM*	?	-7%	-44%
CCOC(=O)c1c(NC(=O)CSc2nc3ccccc3s2)sc(C)c1C	1%	-6%	-11%	2%	57%
CC1CCN(C(=O)c2ccc(CNS(=O)(=O)c3ccc(C(C)(C)C)cc3)cc2)CC1	.	.	-36%	.	11%
O=C1NC(=Nc2ccccc2Cl)S/C1=C\c1ccc(C(=O)O)cc1	14%	-13%	-15%	-18%	19%
COc1ccc(NC(=O)C(=O)NCCc2csc(-c3ccc(Cl)cc3)n2)cc1OC	.	8%[59 µM]	0%	-2%	23%[57 µM]
CC1=CC(c2ccc(Cl)cc2)n2nc(NS(=O)(=O)c3ccc(C)cc3)nc2N1 (configuration not stated)	-4%	32µM*	-24%	-11%	28%
[O]=[Bi][O]C(=O)[O][Bi]=[O]	22%	?	.	.	.
O=C1NC(=O)C2(CCCCCCC2)N1	.	.	-1%	.	24%
O=c1[nH]c(=S)[nH]nc1Cc1ccc(Cl)c(Cl)c1	25%	50µM*	-9%	16%	31%
NNc1nc(-c2ccccc2)cc(-c2ccccc2O)n1	-5%	7%	?	50µM*	3%
COc1ccc(-c2cn3nc4c(nc3n2)CCCC4)cc1	-25%	79µM*	18%	7%	78%
Clc1ccc(-c2nnc(N3CCCC3)nn2)cc1	5%	7.1µM*	-30%	?	?
COc1ccc(N2C(=O)CC(Sc3nnc(-c4ccccc4F)n3C)C2=O)cc1 (configuration not stated)	1%	11µM*	-22%	-9%	-13%
CCOC(=O)c1[nH]c2ccc(Br)cc2c1NC(=O)CCN1CCCC(C)(C)C1	-3%	8.9µM*	-4%	-3%	10%
CC1=C(C(=O)Nc2ccccc2)C(c2cccc(Cl)c2)n2nc(SCC(=O)c3ccc(C)cc3)nc2N1 (configuration not stated)	.	4%[59 µM]	-18%	1%	-5%
CC(=O)Nc1c2c(nn1-c1cccc(Cl)c1)CS(=O)(=O)C2	20%	-3%	-3%	-10%[57.1 µM]	24%
COc1ccc(NC(=O)c2cnn(-c3ccc(C)cc3)c2-n2cccc2)cc1Cl	.	-24%[59 µM]	-21%	-30%	3%
S=c1[nH]nc(-c2ccco2)n1/N=C/C=C/c1ccccc1	-15%	0.71µM*	20µM*	-32%	-17%
COCCNC(=S)NCc1ccc2[nH]c3c(c2c1)CCCC3	11%	45µM*	56µM*	.	-18%
COc1ccc(OCC(=O)Nc2ccccc2N2CCCCC2)cc1	?	.	54%	16%	124%
O=C(O)c1cc([N+](=O)[O-])c(Sc2nc3ccccc3[nH]2)c([N+](=O)[O-])c1	50µM*	40µM*	-7%	-7%	26%
CN(C)c1ccc(NC(=O)c2cn(-c3ccccc3)nc2-c2cccs2)cc1	-5%	10µM*	14µM*	35µM*	?
SMILES	Sfp PPTase inh	G9a block	JMJD2A Tudor inh	BAZ2B block	HP1b chromo inh
CCOC(=O)c1c(NC(=O)CSc2nnc(-c3ccco3)o2)sc(C(C)=O)c1C	-3%	12%[59 µM]	-20%	-29%	35%
O=c1c(CCc2ccccc2)nc2cnc(N3CCOCC3)nc2n1CCc1ccccc1	8%	7%[0.501 µM]	.	.	.
C/C(=N\NC(=O)c1c(Cl)cnn1C)c1cccnc1	25%	.	-11%	-5%	38%
COc1cccc(Nc2ccc3cc(S(=O)(=O)N4CCC(C)CC4)ccc3n2)c1	.	?	25%	10%	77%
CC(C)(C)N(Cc1ccccc1)C(=O)COC(=O)c1ccccc1SCC(=O)N1CCCC1	.	-5%[12.7 µM]	-11%	-24%	-2%
O=C(O)CCn1nc(-c2ccc(F)cc2)cc(Cc2ccccc2)c1=O	20%	-43%	-1%	-13%	16%
c1ccc(CC[C@@H]2CC[C@@H](CCc3ccccc3)N2)cc1	.	-24%[0.501 µM]	-13%	3%	53%
NC(=O)c1c(N)sc2c1CCC2	22µM*	.	-18%	-13%	1%
CCNc1nc(NCC)n2c(SCC(=O)Nc3ccc(Br)cc3F)nnc2n1	.	7.1µM*	?	?	?
Nc1nc2n(n1)C(=O)CC(c1ccccc1[N+](=O)[O-])N2 (configuration not stated)	5%	-8%	-7%	-4%	52%
O=C(/C=C(\O)c1ccccc1)c1ccccc1O	-6%	-39%[2.33 µM]	.	.	.
Cc1ccc(-n2c(=S)[nH]c3c(oc4ccccc43)c2=O)cc1	-9%	?	-9%	-6%	29%
NC(=O)c1ccc(NC(=O)COc2coc(CN3CCc4ccccc4C3)cc2=O)cc1	.	50µM*	-16%	?	24%
CCOC(=O)C(C)Sc1nc(-c2ccccc2Cl)cc(-c2ccccc2)c1C#N (configuration not stated)	.	14%[59 µM]	31%	10%	68%
CCn1c(SCC(=O)N2CCN(c3ccccc3F)CC2)nnc1-c1ccoc1C	3%	?	50µM*	-30%	-26%
O=[N+]([O-])c1ccc(O)c(/C=N/Nc2ccccc2Cl)c1	8%	6.3µM*	-8%[11.4 µM]	-26%	-3%
CCc1cc(-c2n[nH]c(=S)n2CC)cs1	-11%	?	8.9µM*	-12%	-14%
COc1ccc2[nH]c(=O)c(CNc3ccc(C)cc3C)cc2c1	45µM*	20µM*	-32%	-23%	-17%
COc1ccc(OCCn2cncn2)cc1	-3%	22µM*	7.9µM*	56µM*	-13%
CCOC(=O)c1ccc(-n2c(CN3CCC(O)CC3)nc3ccc([N+](=O)[O-])cc3c2=O)cc1	18µM*	13µM*	-19%	?	9%
COc1cc(C(=O)Oc2ccc3c(OC)c4ccoc4nc3c2OC)cc(OC)c1OC	-16%	.	.	.	.
Cc1cc(NC(=O)CSc2ccc3nnc(-c4ccc(Cl)cc4)n3n2)no1	2%	22µM*	-4%	-4%	23%
CCC(=O)Nc1nnc(-c2ccco2)o1	-6%	22µM*	45µM*	?	31%
COc1ccc(NC(=O)CCS(=O)(=O)c2ccccc2)c(OC)c1	8%	-2%[59 µM]	-18%	4%	6%

Assay outcomes deposited in PubChem by National Center for Advancing Translational Sciences (NCATS).
